This passage reports z-score results from PubChem BioAssay.

The structures appear in SMILES notation.

The nature of this assay: basal HepG2 mitochondrial membrane potential changes, profiling panel, cell-based, JC-1 fluorescence, 24 h, 100 nL compound (AID 1167). Also: test concentration not given here. Conditions: higher = more signal.
The compound `COc1ccc(C(=O)Nc2cccc(CN3C(=O)[C@]4(O[C@H](CCn5cc(CCO)nn5)[C@@H]([Si](C)(C)c5ccc(OC)cc5)[C@@H]4C)c4ccccc43)c2)cc1` displayed a z-score of -2.18.
On to `COC(=O)c1c2oc(c1C(=O)OC)C(=O)N[C@@H](C(C)C)Cn1cc(nn1)C1(CCCCC1)NC(=O)N[C@H](CO)CC2`, for which the z-score came to 1.62.
Next, `O=C1NC(=O)C2C1C=CC(C(O)c1ccc(-c3ccccc3)s1)N2Nc1ccc(Cl)cc1Cl` (stereo unspecified): -2.92.
Next, `CCOC(=O)C[C@H]1[C@H](OC(=O)c2ccc(-c3ccccc3)cc2)[C@@H](NC(=O)c2ccccc2)c2cc(OCCCO)ccc2N1C(=O)Cc1ccc(OC)cc1`: 2.23; `COC(=O)[C@@]1(Cc2ccc(OC)cc2)[C@H]2c3cc(C(=O)N4CCCC4)n(CCCNc4ncc(C(F)(F)F)cc4Cl)c3C[C@H]2CN1C(=O)c1ccccc1`: 0.261; `CC(=CC1CCCCC1)[C@@H](NC(=O)c1cccnc1)c1ccc(-c2ccccc2)cc1`: -2.99.
As for `C=CCC(OC(C)=O)[C@@H]1[C@@H](N(Cc2ccc(-c3cccc(C(F)(F)F)c3)o2)C(=O)Cc2ccc(OC)cc2)c2cc(OCCCO)ccc2N1C(=O)c1ccc2ccccc2c1` (stereo partly specified), the z-score stood at 2.15.
Take `CCOC(=O)C1=CC[C@@H](c2ccccc2)N(S(=O)(=O)c2ccc(C)cc2)[C@H]1c1ccc(CC)cc1`: the z-score turned out to be 5.94.
In the case of `O=c1cccc(-c2ccccc2Cl)o1` it was -0.98.
`CCCCC(=C=CC[C@H](O)c1cccc(OCCO)c1)C[C@H](O)c1ccccn1`: the z-score stood at 1.17.
`COc1ccc([Si](C)(C)[C@@H]2[C@@H](CC(=O)N3CCC[C@H]3CO)O[C@]3(C(=O)N(Cc4cccc(I)c4)c4ccccc43)[C@H]2C)cc1` came in with a z-score of -0.646.
